The source of these data is PubChem BioAssay.

For experiment [1], the system named is PRMT1 (protein arginine N-methyltransferase 1). In words: small molecules binding arginine methyltransferase PRMT1 – biochemical, small-molecule microarray, 635 nm fluorescence, primary screen (AID 1088).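 Further: binding of Prmt1 protein to compounds spotted on small-molecule microarray slides.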 Conditions: higher = more signal.
Experiment [2] can be described thus: growth effects on S. cerevisiae YJM789 – YJM789 clinical isolate, OD600, 24 h, basal, primary screen (AID 1089).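 Further: growth of clinical yeast isolate S. cerevisiae YJM 789 seeded 1000 cells per well; test concentration not given here.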 Conditions: higher = more signal, called active from +8 up or from −8 down.
A short description of experiment [3]: S. pombe growth modifiers, basal conditions – strain 972, OD600, 24 h, no modulator, primary screen (AID 1090).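 Further: basal condition with compound alone and no growth modifier present; test concentration not given here.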 To be noted: S. pombe 972 growth, higher = more signal, called active from +8 up or from −8 down.
Experiment [4] is described as follows: budding yeast growth modifiers under rapamycin – strain BY4716, OD600, 96 h, primary screen (AID 1091). Further: test concentration not given here. Conditions: S. cerevisiae BY4716 + rapamycin, higher = more signal, called active from +8 up or from −8 down.
Experiment [5] concerns the target Torsin-1A-interacting protein 2 (Homo sapiens) (UniProt Q8NFQ8). Nature of the experiment: small molecules binding lysate-expressed LULL1 – cell lysate, human LULL1 lysate, 635/667 nm fluorescence, primary screen (AID 1092).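 Further: probe is lysate of COS7 cells overexpressing human LULL1; score merges per-feature 667 nm fluorescence with signal-to-noise.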 Conditions: small-molecule microarray, hLULL1 lysate binding, 635 nm fluorescence; higher = more signal.
Experiment [6] can be described thus: optical density change of DRC41 E. coli – strain DRC41, OD650, 24 h, E. coli filamentation project, primary screen (AID 1093).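 Further: MC1000 strain lacking acrAB efflux and sulA so SOS filamentation is blocked; test concentration not given here.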 To be noted: E. coli DRC41 growth, higher = more signal, called active from +8 up or from −8 down.
Experiment [7] can be described thus: probe aLefty2 binding to arrayed compounds – biochemical, biotinylated probe, 635/667 nm fluorescence, primary screen (AID 1094).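 Further: score merges spot fluorescence near 667 nm with spot signal-to-noise ratio.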 Conditions: small-molecule microarray, higher = more signal.
Experiment [8] concerns Noggin (protein binding on small-molecule microarray). Nature of the experiment: small molecules binding Noggin protein – biochemical, 635/667 nm fluorescence, primary screen (AID 1095).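 Further: score merges 667 nm feature fluorescence with signal to noise over triplicate slides.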 To be noted: 635 nm fluorescence, higher = more signal.
For experiment [9], the target named is Neurogenic locus notch homolog protein 3 (Homo sapiens) (UniProt Q9UM47). In words: small molecules binding NOTCH3 protein – biochemical, 635/667 nm fluorescence, primary screen (AID 1096). Conditions: small-molecule microarray, 635 nm fluorescence, higher = more signal.
Chain of Neurogenic locus notch homolog protein 3 (Homo sapiens) (Q9UM47 whole entry, looked up): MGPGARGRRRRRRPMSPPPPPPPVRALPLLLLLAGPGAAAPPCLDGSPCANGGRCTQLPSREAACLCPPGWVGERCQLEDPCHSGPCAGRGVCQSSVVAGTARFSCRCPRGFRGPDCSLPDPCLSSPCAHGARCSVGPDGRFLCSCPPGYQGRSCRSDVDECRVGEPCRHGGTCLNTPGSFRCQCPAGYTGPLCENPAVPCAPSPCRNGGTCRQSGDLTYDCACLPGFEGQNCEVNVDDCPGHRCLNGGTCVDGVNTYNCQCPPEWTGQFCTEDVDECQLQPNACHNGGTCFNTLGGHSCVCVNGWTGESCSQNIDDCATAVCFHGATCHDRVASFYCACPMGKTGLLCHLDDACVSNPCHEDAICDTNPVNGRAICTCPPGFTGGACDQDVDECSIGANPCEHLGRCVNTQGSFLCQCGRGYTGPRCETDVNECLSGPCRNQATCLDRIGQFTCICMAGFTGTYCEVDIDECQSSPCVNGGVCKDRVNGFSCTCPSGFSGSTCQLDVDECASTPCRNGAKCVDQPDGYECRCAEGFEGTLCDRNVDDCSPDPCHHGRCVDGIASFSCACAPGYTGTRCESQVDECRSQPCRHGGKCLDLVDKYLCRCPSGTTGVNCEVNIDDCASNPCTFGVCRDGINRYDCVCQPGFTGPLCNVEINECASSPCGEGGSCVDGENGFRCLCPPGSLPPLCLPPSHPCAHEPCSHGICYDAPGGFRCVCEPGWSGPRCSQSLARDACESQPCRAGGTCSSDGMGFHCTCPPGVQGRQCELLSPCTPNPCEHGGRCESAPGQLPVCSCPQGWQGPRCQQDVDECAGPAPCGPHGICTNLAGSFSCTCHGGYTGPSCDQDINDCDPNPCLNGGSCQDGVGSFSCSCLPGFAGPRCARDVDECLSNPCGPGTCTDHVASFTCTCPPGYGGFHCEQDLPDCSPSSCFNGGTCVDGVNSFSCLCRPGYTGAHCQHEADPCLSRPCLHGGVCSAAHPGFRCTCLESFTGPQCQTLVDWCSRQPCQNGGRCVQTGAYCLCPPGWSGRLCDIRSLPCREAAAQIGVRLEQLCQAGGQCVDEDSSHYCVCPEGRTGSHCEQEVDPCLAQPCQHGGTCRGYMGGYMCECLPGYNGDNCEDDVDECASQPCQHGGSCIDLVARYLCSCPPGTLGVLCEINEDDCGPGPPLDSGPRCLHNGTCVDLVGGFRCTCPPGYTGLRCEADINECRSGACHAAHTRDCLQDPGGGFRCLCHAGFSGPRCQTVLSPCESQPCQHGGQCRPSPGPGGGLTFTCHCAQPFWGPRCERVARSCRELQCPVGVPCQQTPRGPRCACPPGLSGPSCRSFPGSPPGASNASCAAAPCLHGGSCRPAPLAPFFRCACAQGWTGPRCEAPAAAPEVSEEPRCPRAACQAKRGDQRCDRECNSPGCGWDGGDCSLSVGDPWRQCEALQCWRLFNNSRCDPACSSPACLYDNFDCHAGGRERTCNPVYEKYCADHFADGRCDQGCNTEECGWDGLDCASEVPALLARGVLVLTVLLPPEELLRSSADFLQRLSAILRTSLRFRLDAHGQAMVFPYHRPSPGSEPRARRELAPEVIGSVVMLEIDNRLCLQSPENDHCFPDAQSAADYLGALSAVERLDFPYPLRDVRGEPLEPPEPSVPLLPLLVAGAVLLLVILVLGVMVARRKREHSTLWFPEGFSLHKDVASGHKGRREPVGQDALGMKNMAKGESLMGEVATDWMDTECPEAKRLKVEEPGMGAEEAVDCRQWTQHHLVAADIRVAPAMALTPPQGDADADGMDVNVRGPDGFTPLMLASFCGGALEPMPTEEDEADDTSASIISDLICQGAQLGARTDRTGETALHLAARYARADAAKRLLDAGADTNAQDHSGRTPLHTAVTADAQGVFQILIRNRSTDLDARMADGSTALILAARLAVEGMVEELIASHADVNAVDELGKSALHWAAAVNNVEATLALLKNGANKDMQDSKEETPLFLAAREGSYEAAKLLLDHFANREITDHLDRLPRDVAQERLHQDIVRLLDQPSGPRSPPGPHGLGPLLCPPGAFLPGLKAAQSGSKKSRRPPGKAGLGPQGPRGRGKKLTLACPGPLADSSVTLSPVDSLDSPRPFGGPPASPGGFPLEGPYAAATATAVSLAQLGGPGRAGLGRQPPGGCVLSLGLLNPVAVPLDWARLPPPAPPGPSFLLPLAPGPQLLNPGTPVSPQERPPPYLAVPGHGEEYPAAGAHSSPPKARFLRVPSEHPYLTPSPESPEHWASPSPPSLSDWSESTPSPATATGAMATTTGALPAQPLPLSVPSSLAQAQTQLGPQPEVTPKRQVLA
Experiment [10] in a line: probe aEGFR binding to arrayed compounds – biochemical, biotinylated probe, 635/667 nm fluorescence, primary screen (AID 1097).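 Further: probe is a biotinylated anti-EGFR antibody binding compounds printed on slides; score combines fluorescence near 667 nm and signal to noise of each spot.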 Conditions: small-molecule microarray, higher = more signal.
Experiment [11] concerns Plasmodium falciparum Sir2 (PF13_0152, Sir2A). Nature of the experiment: Plasmodium falciparum Sir2A binding compounds – biochemical, small-molecule microarray, 635 nm fluorescence, primary screen (AID 1098).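 Further: score merges spot fluorescence intensity with its signal-to-noise ratio.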 To be noted: fluorescence 635 nm, higher = more signal.
A short description of experiment [12]: probe aDKK1 binding to arrayed compounds – biochemical, biotinylated probe, 635/667 nm fluorescence, primary screen (AID 1099).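 Further: score merges 667nm spot fluorescence with signal to noise across triplicate slides; reference of the scale not given here.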 To be noted: small-molecule microarray, higher = more signal.
The nature of experiment [13]: probe aCHRDL2 binding to arrayed compounds – biochemical, biotinylated probe, 635/667 nm fluorescence, primary screen (AID 1100). To be noted: small-molecule microarray, higher = more signal.
The nature of experiment [14]: change in splice reporter luminescence, either direction, cell-based, HEK293, spliceosome inhibition project, primary screen (AID 1101).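 Further: HEK293 cells carrying a splicing-competent luciferase reporter gene; test concentration not given here.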 Conditions: HEK293 splicing luciferase reporter, 24 h, higher = more signal, called active from +8 up or from −8 down.
The target of experiment [15] is Fibroblast growth factor 10 (Homo sapiens) (UniProt O15520). In words: compounds binding fibroblast growth factor 10 – biochemical, small-molecule microarray, 635 nm fluorescence, primary screen (AID 1102). To be noted: FGF10 binding, fluorescence 635 nm, higher = more signal.
Chain of Fibroblast growth factor 10 (Homo sapiens) (O15520 whole entry, looked up): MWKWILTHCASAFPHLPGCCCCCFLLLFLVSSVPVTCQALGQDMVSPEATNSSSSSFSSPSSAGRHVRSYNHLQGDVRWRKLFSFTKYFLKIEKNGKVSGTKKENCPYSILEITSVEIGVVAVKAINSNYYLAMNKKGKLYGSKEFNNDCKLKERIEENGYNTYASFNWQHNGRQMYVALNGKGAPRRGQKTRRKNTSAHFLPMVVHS
Experiment [16] has as its system glycogen synthase kinase-3 (GSK3A per assay name; protocol says GSK3B). Nature of the experiment: compounds binding glycogen synthase kinase-3 – biochemical, small-molecule microarray, 635 nm fluorescence, GSK3A, primary screen (AID 1103). Further: the record names both GSK3A and GSK3B. Conditions: fluorescence 635 nm, higher = more signal.
The target in experiment [17] is Epidermal growth factor receptor (Homo sapiens) (UniProt P00533). In words: compounds binding epidermal growth factor receptor – biochemical, small-molecule microarray, 635 nm fluorescence, primary screen (AID 1104).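 Further: score merges 667 nm emission intensity with spot signal to noise over triplicate slides.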 To be noted: EGFR binding, higher = more signal.
Chain of Epidermal growth factor receptor (Homo sapiens) (P00533 whole entry, looked up): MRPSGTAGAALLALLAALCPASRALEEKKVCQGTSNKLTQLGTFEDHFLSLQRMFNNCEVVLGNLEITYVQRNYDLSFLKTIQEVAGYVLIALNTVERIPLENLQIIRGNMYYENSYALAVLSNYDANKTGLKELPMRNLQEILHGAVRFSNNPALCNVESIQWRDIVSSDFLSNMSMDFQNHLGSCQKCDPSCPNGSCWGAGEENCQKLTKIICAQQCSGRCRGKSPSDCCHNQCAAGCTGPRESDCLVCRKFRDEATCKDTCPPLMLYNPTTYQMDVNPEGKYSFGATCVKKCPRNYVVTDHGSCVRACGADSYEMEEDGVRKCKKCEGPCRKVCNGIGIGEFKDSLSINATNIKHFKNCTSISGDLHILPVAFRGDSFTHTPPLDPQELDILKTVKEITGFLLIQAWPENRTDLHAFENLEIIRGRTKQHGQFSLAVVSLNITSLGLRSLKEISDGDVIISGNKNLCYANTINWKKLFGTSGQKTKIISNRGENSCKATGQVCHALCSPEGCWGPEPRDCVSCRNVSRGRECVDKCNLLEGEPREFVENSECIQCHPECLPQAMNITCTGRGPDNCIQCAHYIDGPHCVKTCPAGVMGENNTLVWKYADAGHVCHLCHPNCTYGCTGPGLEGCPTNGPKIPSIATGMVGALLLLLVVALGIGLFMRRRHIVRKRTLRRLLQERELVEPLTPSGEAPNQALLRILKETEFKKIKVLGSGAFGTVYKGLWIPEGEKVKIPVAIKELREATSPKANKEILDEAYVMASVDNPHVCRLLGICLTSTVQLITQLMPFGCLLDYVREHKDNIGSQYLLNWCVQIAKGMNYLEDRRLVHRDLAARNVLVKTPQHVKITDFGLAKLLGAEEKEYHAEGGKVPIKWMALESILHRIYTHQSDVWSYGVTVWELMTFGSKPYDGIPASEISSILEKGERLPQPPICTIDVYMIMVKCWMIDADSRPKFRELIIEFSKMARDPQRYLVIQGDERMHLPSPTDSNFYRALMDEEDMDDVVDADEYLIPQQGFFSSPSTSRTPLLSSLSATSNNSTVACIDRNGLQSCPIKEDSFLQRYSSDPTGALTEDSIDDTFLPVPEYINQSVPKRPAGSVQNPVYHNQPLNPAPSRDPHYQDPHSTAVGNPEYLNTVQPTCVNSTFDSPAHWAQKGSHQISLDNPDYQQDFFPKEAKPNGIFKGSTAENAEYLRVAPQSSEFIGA
Experiment [18] addresses Follistatin-related protein 3 (Homo sapiens) (UniProt O95633). Nature of the experiment: compounds binding follistatin-related protein 3 – biochemical, small-molecule microarray, 635 nm fluorescence, primary screen (AID 1105).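 Further: score merges emission near 667 nm and signal to noise per printed spot across three slides.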 To be noted: FSTL3 binding, higher = more signal.
Experiment [19] deals with Dickkopf-related protein 1 (Homo sapiens) (UniProt O94907). Nature of the experiment: small molecules binding DKK1 protein – biochemical, small-molecule microarray, 635 nm fluorescence scan, primary screen (AID 1106).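 Further: score merges emission near 667 nm with signal to noise over three replicate slides.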 Conditions: higher = more signal.
Chain of Dickkopf-related protein 1 (Homo sapiens) (O94907 whole entry, looked up): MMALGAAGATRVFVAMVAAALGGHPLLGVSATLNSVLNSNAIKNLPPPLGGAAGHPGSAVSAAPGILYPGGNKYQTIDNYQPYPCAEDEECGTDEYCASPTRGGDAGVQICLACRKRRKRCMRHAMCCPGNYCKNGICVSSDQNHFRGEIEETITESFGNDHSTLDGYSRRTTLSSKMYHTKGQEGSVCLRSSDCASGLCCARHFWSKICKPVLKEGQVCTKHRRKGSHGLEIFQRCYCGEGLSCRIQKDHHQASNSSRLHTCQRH
The subject of experiment [20] is Inhibin beta A chain (activin A). Nature of the experiment: small molecules binding activin A – biochemical, small-molecule microarray, 635 nm fluorescence scan, primary screen (AID 1107).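 Further: mouse activin A protein probed at 4.33 µg/mL on printed slides; score merges bound-protein fluorescence near 667 nm with spot signal-to-noise.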 To be noted: INHBA, higher = more signal.

SMILES strings stand for the structures. Activity calls are given as the source filed them.

Chain of Torsin-1A-interacting protein 2 (Homo sapiens) (Q8NFQ8 whole entry, looked up): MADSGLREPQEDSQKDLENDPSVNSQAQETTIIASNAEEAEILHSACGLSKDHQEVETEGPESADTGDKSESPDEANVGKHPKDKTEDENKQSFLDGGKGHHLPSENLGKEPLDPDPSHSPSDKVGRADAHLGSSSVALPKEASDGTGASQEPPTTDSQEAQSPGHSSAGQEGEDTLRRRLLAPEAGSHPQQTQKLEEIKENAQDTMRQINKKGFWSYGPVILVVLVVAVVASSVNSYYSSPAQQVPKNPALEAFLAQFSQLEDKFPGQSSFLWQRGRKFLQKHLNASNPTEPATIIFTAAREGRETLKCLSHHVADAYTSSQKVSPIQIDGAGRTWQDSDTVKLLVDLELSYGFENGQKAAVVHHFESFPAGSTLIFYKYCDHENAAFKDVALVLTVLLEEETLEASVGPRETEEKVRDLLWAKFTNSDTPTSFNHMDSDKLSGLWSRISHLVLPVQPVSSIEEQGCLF
Chain of Follistatin-related protein 3 (Homo sapiens) (O95633 whole entry, looked up): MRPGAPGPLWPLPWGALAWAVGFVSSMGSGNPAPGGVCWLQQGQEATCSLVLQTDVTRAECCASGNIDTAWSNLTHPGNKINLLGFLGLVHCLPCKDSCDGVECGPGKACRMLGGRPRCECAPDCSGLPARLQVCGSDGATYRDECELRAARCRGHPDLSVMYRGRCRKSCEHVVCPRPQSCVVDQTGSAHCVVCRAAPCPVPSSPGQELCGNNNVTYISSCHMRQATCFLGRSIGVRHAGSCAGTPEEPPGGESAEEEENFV

For `O=C(NN=C1C[C@@H](O)[C@@H](O)[C@@H]2[C@@H]3C(=O)N(c4ccc(F)cc4F)C(=O)[C@@H]3CC[C@H]12)OCc1ccccc1`, the composite z-score in experiment [1] was 0.695; in experiment [5] it was 1.88; in experiment [7], -0.0309; in experiment [8], 0.128; in experiment [9] it was 0.827; in experiment [10], 0.0443. Besides, the composite z-score in [11] was 0.705; in [12] it was 0.052; in experiment [13], 0.793; in experiment [15] it was 0.379; in experiment [16], 0.131; in [17] it was -0.0295. For the same molecule, the composite z-score was 0.385 in experiment [18], -0.118 in [19] and 0.0132 in experiment [20]. The z-score is -0.0025 (inactive) in [2]; -2.08 (inactive) in [3]; -1.69 (inactive) in [4]; 0.782 (inactive) in experiment [6]; 0.267 (inactive) in experiment [14].
Consider `COC(=O)C(C(=O)OC)C1CCCC(=O)C1` (stereo not given), for which the composite z-score in [1] was -0.734; in experiment [5] it was 0.291; in experiment [7] it was -0.0362; in experiment [8], 0.365; in experiment [9], 0.655; in [10] it was -0.0952. Besides, the composite z-score was 0.377 in experiment [11]; -0.207 in experiment [12]; -0.618 in experiment [13]; 0.755 in experiment [15]; 0.772 in [16]; 0.399 in experiment [17]. The composite z-score in experiment [18] stood at 0.508; in experiment [19], 0.978; in [20] it was 0.151. For the same molecule, the z-score in [2] was 0.069 (inactive); in [3], 0.389 (inactive); in experiment [4], 0.751 (inactive); in experiment [6] it was -0.195 (inactive); in [14] it was -0.388 (inactive).
On to `C[C@H]1CC[C@@H](C(=O)O)N[C@@H]1c1ccc(C#Cc2ccccc2)cc1`, for which the composite z-score was 1.52 in experiment [1]; 1.78 in experiment [5]; -0.0615 in experiment [7]; 0.875 in [8]; 1.09 in experiment [9]; 0.0651 in experiment [10]. The composite z-score is 0.194 in experiment [11]; 0.0274 in [12]; -0.273 in experiment [13]; 1.24 in experiment [15]; 1.1 in [16]; 0.935 in [17]. Further, the composite z-score in experiment [18] stood at 1.31; in experiment [19], 1.07; in [20], 1.01. The z-score in experiment [2] is -26.4 (active); in experiment [3], -21.1 (active); in experiment [4], -3.15 (inactive); in [6] it was 0.161 (inactive); in experiment [14] it was 0.29 (inactive).
`O=C1[C@H]2[C@H]3[C@H](O)[C@H](O)CC(=NO[C@@H]4O[C@H](CO)[C@@H](O)[C@H](O)[C@H]4O)[C@@H]3CC[C@H]2C(=O)N1c1cccc(Oc2ccccc2)c1`: the composite z-score in [1] is -0.175; in experiment [5], 0.879; in [7], -0.028; in experiment [8] it was 0.672; in [9] it was 0.449; in experiment [10], 0.0102. Also, the composite z-score was 0.405 in [11]; -0.327 in experiment [12]; -0.595 in [13]; 0.659 in experiment [15]; 0.736 in experiment [16]; 0.778 in experiment [17]. For the same molecule, the results for the composite z-score in [18], in experiment [19] and in [20] were 0.711, 0.701 and 0.374, respectively. For the same molecule, the z-score was -0.603 (inactive) in experiment [2]; 0.275 (inactive) in experiment [3]; 0.0506 (inactive) in experiment [4]; 0.364 (inactive) in experiment [6]; 0.302 (inactive) in experiment [14].
On to `Cc1ccc(C(C)C)n1C(=O)OC(C)(C)C`, for which the composite z-score in [1] is 0.0565; in experiment [5], 0.345; in [7] it was -0.138; in experiment [8] it was 0.535; in experiment [9] it was 0.915; in [10] it was -0.0549. The composite z-score in experiment [11] was -0.0286; in experiment [12] it was -0.271; in experiment [13], -0.611; in experiment [15], 0.789; in [16] it was 0.61; in experiment [17], 0.55. The composite z-score is 0.807 in experiment [18], 0.768 in experiment [19] and -0.124 in experiment [20]. In addition, the z-score in experiment [2] was -0.923 (inactive); in experiment [3], -0.817 (inactive); in experiment [4], -0.665 (inactive); in [6] it was -0.315 (inactive); in experiment [14], -1.45 (inactive).
